The text below walks through data of PubChem BioAssay (EPA / NIEHS).

Each structure is given as a SMILES string. Active and inactive are the calls of the source. Rule for the calls: active = hit-call score of the fitted dose curve at least 0.9, where 1 is the maximum; inactive = score below 0.9.

Read-out in the test: Transforming growth factor beta 1 (TGFb1), TGFB1 (gene 7040)
Nature of the test: BSK_BE3C_TGFb1: BioMAP Diversity Plus: BE3C Assay for Transforming growth factor beta 1 (TGFb1) Biomarker Activity (AID 2283036). Particulars: primary human bronchial epithelial cells; actives raise or lower the signal. The method, then: BSK_BE3C is a cell-based, multiplexed-readout assay that uses bronchial epithelial cell, a human lung primary cell, with measurements taken at 24 hours after chemical dosing in a 96-well plate.BSK_BE3C_TGFb1 is an assay component measured in the BSK_BE3C assay. It measures TGF-b1 antibody related to regulation of gene expression using ELISA technology.Data from the assay component BSK_BE3C_TGFb1 was analyzed into 1 assay endpoint. This assay endpoint, BSK_BE3C_TGFb1, was analyzed with bidirectional fitting relative to DMSO as the negative control and baseline of activity. Using a type of binding reporter, gain or loss-of-signal activity can be used to understand changes in the signaling as they relate to the gene TGFB1. Furthermore, this assay endpoint can be referred to as a primary readout, because this assay has produced multiple assay endpoints where this one serves a signaling function. To generalize the intended target to other relatable targets, this assay endpoint is annotated to the growth factor intended target family, where the subfamily is transforming growth factor beta.
The levels of cell surface (or secreted, indicated by the prefix "s") biomarker endpoints were measured by ELISA. Overt cytotoxicity to cells in confluent adherent cultures (all systems other than the BT system) was assessed by measuring total protein levels using sulforhodamine B (SRB) staining in parallel cultures at the time of biomarker measurements, indicated as SRB endpoints. For proliferation assays for adherent cell types, individual cell types are cultured at sub-confluence and relative cell numbers quantified by SRB staining at time points optimized for each system (48 h: 3C and CASM3C systems; 72 h: BT and HDF3CGF systems; 96 h: SAg system). SRB was performed by staining cells with 0.1% SRB after fixation with 10% TCA and reading wells at 560 nm.Viability and proliferation of PBMC (T cells) was quantified by Alamar Blue reduction for the SAg and BT systems. For PBMC viability (referred to as PBMC Cytotoxicity within the assay endpoint names), cells were plated (75,000/well in a 96-well plate) and then chemical samples added for 1 h before addition of activators, SEB and TSST-1 (20 ng/mL final concentration each). Cells were incubated for 90 h. Then, Alamar Blue (20 uL/well) (Invitrogen, Cat DAL1100) was added for 6 h, and the plates were read with a fluorescence microplate reader at 546/580 nm (excitation/emission). For PBMC proliferation, cells were plated and activated as above but incubated for only 16 h prior to addition of Alamar Blue. Plates were read after 6 h.
With `Clc1ccc(Cl)c(Cl)c1`, the result was inactive. Same read-out and setting: as for `CC(C)(OOC(C)(C)c1ccccc1)c1ccccc1`, the entry is “inactive”; as for `Cn1cc(-c2ccccc2)c(=O)c(-c2cccc(C(F)(F)F)c2)c1`, “inactive”; as for `COC(=O)Nc1nc2ccccc2[nH]1`, “inactive”. The same measure, in the same setting: as for `CS(=O)(=O)NC(=O)c1cc(Oc2ccc(C(F)(F)F)cc2Cl)ccc1[N+](=O)[O-]`, the entry is “inactive”; as for `CCOc1cccc(C2(N3CCN(c4ccccc4)CC3)CCC(C)CC2)c1` (stereo not given), “inactive”. On the same count and under the same terms, as for `C=CCc1ccc2c(c1)OCO2`, the entry is “inactive”; as for `CC(C)(C)OOC(=O)c1ccccc1`, “inactive”; as for `Oc1ccccc1Cl`, “inactive”.

Regarding `CO[C@@H]1[C@H](OC(=O)NC(=O)CCl)CC[C@]2(CO2)[C@H]1[C@@]1(C)O[C@@H]1CC=C(C)C`, the result was inactive.

For `COC(=O)c1ccccc1N`, the outcome was inactive.

Turning to `COP(=S)(OC)SCN1C(=O)c2ccccc2C1=O`, the outcome was inactive. As to `CCCCCCCCn1sccc1=O`, the AC50 is 5.55 µM (active). Consider `N#CC(Br)Br`, for which the outcome was inactive. Still for that read-out and setting: as for `CC(C)N(Cc1ccccc1)C(=O)C(C)(C)C`, the entry is “inactive”; as for `CCCCCCCCOC(=O)c1ccc(C(=O)OCCCCCCCC)c(C(=O)OCCCCCCCC)c1`, “inactive”; as for `O=[N+]([O-])C(Br)(CO)CO`, “inactive”. The same measure, in the same setting: for `Brc1ccc(Oc2ccccc2)cc1` the value was “inactive”. With `O=C(N[C@H](c1ccccc1)[C@@H]1CN2CCC1CC2)c1c(Cl)ccc(C(F)(F)F)c1Cl`, the AC50 was 19.4 µM (active). Turning to `O=P(OCCCl)(OCCCl)OCCCl`, the outcome was inactive.

Take `ClCCOCCCl`: the result was inactive. Same read-out and setting: as for `Cc1ccc(N)c(N)c1`, the entry is “inactive”; as for `CC(C)COC(=O)c1ccccc1C(=O)OCC(C)C`, “inactive”. Regarding `Clc1ccc(C(c2ccc(Cl)cc2)C(Cl)Cl)cc1`, the AC50 was 34.6 µM (active). On to `c1ccc2c(c1)-c1cccc3cccc-2c13`, for which the outcome was inactive. For the compound `COc1cc(C=O)cc2c1[C@H](COC(N)=O)[C@]1(OC(C)=O)ON2C[C@H]2[C@@H]1N2C(C)=O`, the AC50 is 4.63 µM (active). `Clc1ccc(C(c2ccc(Cl)cc2)C(Cl)(Cl)Cl)cc1`: the outcome was inactive.

As for `Cc1ccc([N+](=O)[O-])cc1`, the outcome was inactive. On the same count and under the same terms, as for `[O-][Cl+]O`, the entry is “inactive”; as for `CN(C)[C@@H]1C(=O)C(C(N)=O)=C(O)[C@@]2(O)C(=O)C3=C(O)c4c(O)cccc4[C@@](C)(O)[C@H]3C[C@@H]12`, “inactive”. The same measure, in the same setting: as for `CCN(CC)CCO`, the entry is “inactive”; as for `Nc1ccc(Oc2ccc(N)cc2)cc1`, “inactive”; as for `Cc1ccc(N=C=O)cc1N=C=O`, “inactive”. Turning to `O=C1CCCO1`, the outcome was inactive.

Consider `CC(O)CCO` (stereo not given), for which the outcome was inactive. The same measure, in the same setting: as for `CCCCOC(=O)c1ccccc1C(=O)OCc1ccccc1`, the entry is “inactive”. As to `CCC[CH2][Sn]([Cl])([CH2]CCC)[CH2]CCC`, the AC50 is 0.147 µM (active).

Regarding `CCCCCCCCCCCCCN1CC(C)OC(C)C1` (stereo not given), the outcome was inactive. For the compound `OCCOCCO`, the result was inactive. `Nc1cc(Cl)cc(C(=O)O)c1Cl`: the result was inactive.

One may read the AC50 as the midpoint of the concentration-response curve, whichever way the signal moves.
